# Compound activity as filed in PubChem.
# The list is not random: actives were taken first. Their share in the collection is about 4.6%.
# Mdm2 MdmX PPI – human Mdm2/MdmX binding inhibition. AID 485346. 330,000 compounds, 3% hits. inhibition, % at 8 µM. O15151+Q00987. SaOS-2 split-luciferase Mdm2/MdmX complementation, luminescence;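 active = inhibition of at least 50% at 8 µM in the primary screen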
# Peg3 prom inh – Peg3 promoter activity inhibition; HeLa PEG-Prom luciferase reporter, luminescence, overnight; AID 588405; inhibition, % at 20 µM; 360,000 compounds, 1.7% hits;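 active = inhibition of at least 50% at 20 µM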
# ABHD5-PLIN5 inh – inhibitors of human ABHD5-perilipin-5 interaction; Q00G26+Q8WTS1; Split G. princeps luciferase complementation, luminescence, 4 h; inhibition, % at 4 µM; 360,000 compounds, 0.78% hits;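 active = inhibition above the mean inhibition across every tested compound plus 3 SD, cut at about 22% in these data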;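 also: 0% = DMSO only wells and the 100% control is not disclosed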
# Target sequence (Q00G26 whole entry, looked up): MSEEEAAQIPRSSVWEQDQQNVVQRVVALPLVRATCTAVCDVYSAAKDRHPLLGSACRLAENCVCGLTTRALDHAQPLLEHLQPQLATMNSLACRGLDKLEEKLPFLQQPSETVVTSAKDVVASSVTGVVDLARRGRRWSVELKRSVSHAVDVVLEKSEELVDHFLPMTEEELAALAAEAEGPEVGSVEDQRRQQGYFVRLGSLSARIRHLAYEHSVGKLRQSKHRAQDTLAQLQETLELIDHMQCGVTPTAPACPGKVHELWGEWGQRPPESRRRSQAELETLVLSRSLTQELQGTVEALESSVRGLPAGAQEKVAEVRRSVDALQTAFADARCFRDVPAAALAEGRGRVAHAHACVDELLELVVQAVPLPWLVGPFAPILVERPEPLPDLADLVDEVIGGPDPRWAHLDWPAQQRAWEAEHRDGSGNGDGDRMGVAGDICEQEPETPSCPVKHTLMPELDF
# Target sequence (Q8WTS1 whole entry, looked up): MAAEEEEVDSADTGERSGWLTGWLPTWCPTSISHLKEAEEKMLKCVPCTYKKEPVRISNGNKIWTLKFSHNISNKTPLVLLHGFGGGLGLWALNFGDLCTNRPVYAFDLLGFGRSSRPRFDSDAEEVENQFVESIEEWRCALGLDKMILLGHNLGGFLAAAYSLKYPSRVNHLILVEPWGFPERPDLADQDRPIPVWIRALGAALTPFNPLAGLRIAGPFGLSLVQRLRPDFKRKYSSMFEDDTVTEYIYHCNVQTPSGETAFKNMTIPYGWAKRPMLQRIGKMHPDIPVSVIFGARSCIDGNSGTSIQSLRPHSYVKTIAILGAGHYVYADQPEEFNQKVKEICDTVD
# KKLEB tox – reduces viability of KKLEB cystic fibrosis airway cells; 360,000 compounds, 0.36% hits; AID 602141; activity change (cytotoxicity), % at 5 µM; KKLEB CF airway cells viability, ATPlite luminescence, overnight; hits give low values; cells stimulated with P. aeruginosa culture filtrate;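 active = corrected activity change at or below -50% at 5 µM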
# CF NFkB block – cystic fibrosis NF-kB activation inhibition. KKLEB NF-kB-GFP reporter, PAF-induced, GFP fluorescence overnight. inhibition, % at 5 µM. 360,000 compounds, 0.86% hits. AID 588850;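 active = at least 50% inhibition at 5 µM, scaled per plate between neutral and stimulator controls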;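 also: PAF is a Pseudomonas aeruginosa culture filtrate used as stimulus; plate controls were PAF-stimulated DMSO wells for no effect and unstimulated DMSO wells for full effect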
# HIF-2a block – blocks HIF-2a reporter activity; inhibition, % at 18.8 µM; AID 624352; 360,000 compounds, 0.72% hits; 786-0 RCC cells HIF-2a reporter, luciferase luminescence, overnight;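 active = inhibition of the luminescence signal of 40% or more relative to plate controls, in a single-dose primary screen at 18.75 µM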
# Mdm2-MdmX conf – confirmation of human Mdm2/MdmX interaction inhibitors. Mdm2-MdmX binding, luminescent assay. inhibition, % at 8 µM. 10,000 compounds, 55% hits. shares compounds with Mdm2 MdmX PPI; in the data active = inhibition above about 40%
# Full FLuc ctr – inhibits full-length luciferase, flagging false Mdm2/MdmX hits; inhibition, % at 8 µM; 6,200 compounds, 77% hits; SaOS-2 full-length luciferase counterscreen, luminescence; shares compounds with Mdm2 MdmX PPI; AID 504607;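 active = mean inhibition at 8 µM reaching about 37%, which flags the compound as non-specific, limit read from the data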;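 also: p53-null SaOS-2 cells with luciferase driven by a doxycycline-inducible promoter; compound on cells about two nights before reading with doxycycline added after day one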
# * marks the source's active call; other numbers are inactive results; . = not tested or not shown.
SMILES,Mdm2 MdmX PPI,Peg3 prom inh,ABHD5-PLIN5 inh,KKLEB tox,CF NFkB block,HIF-2a block,Mdm2-MdmX conf,others
COc1cccc(/C=C2\Sc3ccc(C(=O)NCc4cccnc4)cc3N(C)C2=O)c1,12,19,-2,-3,-16,33,.,
O=C(c1ccc2c(c1)OCO2)C1CCCN(Cc2ccc(OC(F)F)cc2)C1 (stereo not drawn),24,18,6,-14,6,-1,.,
COc1ccccc1-c1cc(C(F)(F)F)nc(S(=O)(=O)CCCC(=O)O)n1,4,2,14,-40,33,-1,.,
OC[C@@H]1CN(Cc2ccc(F)cc2)C[C@H](n2cnc3c(N4CCOCC4)ncnc32)O1,.,4,3,2,-20,6,.,
COc1ccc(NS(=O)(=O)c2cccc(C(=O)NNC(=O)c3ccc(=O)[nH]c3)c2)cc1,10,6,-1,-2,-36,7,.,
COc1ccc(/C=C2/Sc3ccc(C(=O)NCCCN4CCOCC4)cc3NC2=O)cc1OC,76*,88*,13,-6,-5,23,19,
CN1CCN(c2ccc([N+](=O)[O-])cc2C(=O)c2ccc(Cl)cc2)CC1,50*,15,1,-21,22,21,61*,Full FLuc ctr=57*
CC1(c2nnnn2-c2ccc3c(c2)OCCO3)CCC(=O)N1Cc1cccnc1 (stereo not drawn),.,.,0,.,.,-14,.,
O=C1C2C3C=CC(CNS(=O)(=O)c4ccccc4)(O3)C2C(=O)N1c1ccc(Cl)cc1 (stereo not drawn),-24,26,15,-3,32,-10,.,
CCN1CCCC1CNC(=O)c1ccc2c(c1)NC(=O)/C(=C\c1ccc(OC)c(OC)c1)S2 (stereo not drawn),53*,40,5,5,-8,21,19,
CCOc1ccccc1NC(=O)Cn1nnc(-c2ccc(OCC)c(OCC)c2)n1,88*,28,-5,-13,11,19,7,
Cc1ccc(Cl)cc1NC(=O)CC(O)(C(F)(F)F)C(F)(F)F,59*,41,6,-19,17,-43,28,
CN1CCn2cnc(C(=O)N[C@@H](Cc3ccccc3)C(=O)OC(C)(C)C)c2C1=O,.,19,-8,6,10,2,.,
COc1cccc(-c2cccc(NC(=O)C3CCN(Cc4cccc(C)n4)CC3)c2)c1,19,13,1,-10,3,6,.,
CC(NCc1ccc(-c2ccccc2)cc1)C(O)c1ccccc1 (stereo not drawn),82*,74*,20,-26,38,-8,63*,Full FLuc ctr=64*
CC(c1ccccc1)N1C(=O)c2cccnc2C1=O (stereo not drawn),-24,7,-1,2,-16,19,.,
O=[N+]([O-])CC(c1ccc(F)cc1)c1c[nH]c2ccccc12 (stereo not drawn),63*,55*,-14,-8,12,24,66*,Full FLuc ctr=42*
CS(=O)(=O)c1ccc(C(=O)OCC(=O)N2CCOCC2)cc1[N+](=O)[O-],.,0,1,-7,43,6,.,
COc1ccc2nc(N(CCN(C)C)C(=O)/C=C/c3cccs3)sc2c1,53*,-35,15,-19,28,-24,39,Full FLuc ctr=44*
CCOC(=O)c1sc(NC(=O)Nc2cccc(Cl)c2)cc1C,78*,-124,-7,-64*,60*,-303,71*,Full FLuc ctr=34
COc1cccc(-c2ccc(C#N)c(OC(=O)c3c(Cl)cccc3Cl)n2)c1,83*,35,-5,6,25,24,36,
CCc1ccc(OCCNC(=O)c2ccccc2SCc2ccccc2)cc1,80*,36,-6,0,-1,14,80*,Full FLuc ctr=57*
COC(=O)c1c(O)c2c([nH]c1=O)CCCC2,12,-4,2,0,-2,15,.,
COc1ccc(-c2ccc(C#N)c(SCC(=O)Nc3sc4c(c3C#N)CCC4)n2)cc1OC,97*,75*,1,-35,35,2,63*,Full FLuc ctr=102*
Cc1occc1C(=O)NNC(=O)c1ccccc1[N+](=O)[O-],-4,-4,5,9,16,-3,.,
SMILES,Mdm2 MdmX PPI,Peg3 prom inh,ABHD5-PLIN5 inh,KKLEB tox,CF NFkB block,HIF-2a block,Mdm2-MdmX conf,others
Cc1ccc(-c2cc(-c3ccc4c(c3)OCO4)c(C#N)c(N)n2)o1,57*,13,15,-11,3,11,27,
CCOc1nc2cnccc2n(CC(=O)Nc2cccc(C)c2)c1=O,16,1,-9,8,-24,4,.,
CCn1c(O)c(/C=C2\C=NN=C2c2ccc(C)cc2)sc1=S,82*,13,-1,6,-5,10,63*,Full FLuc ctr=97*
Clc1ccc(C2=Nn3c(nnc3-c3cc(-c4ccccc4)n[nH]3)SC2)cc1,37,26,-2,-17,4,4,.,
CCOC(=O)c1ccc(NS(=O)(=O)c2cn(C)cn2)cc1,15,-1,-3,6,12,16,.,
CCN(CC)CCCNc1nc(-c2ccccc2)nc2ccccc12,8,4,5,5,-14,-23,.,
COc1ccc(S(=O)(=O)Nc2cc3c(C(C)=O)c(C)oc3c3ccccc23)cc1,67*,-2,6,-9,37,25,70*,Full FLuc ctr=80*
C[C@@H]1COC(=O)[C@H](NC(=O)OCC2c3ccccc3-c3ccccc32)C/C=C\C[C@@H](CC(=O)N[C@@H](CO)Cc2ccccc2)C(=O)N1,-2,-10,6,-19,33,-4,.,
COc1ccc(Cn2cnc3c4cc(F)ccc4n(C)c3c2=O)cc1,65*,17,4,-24,39,24,9,
CCOC(=O)c1ccc(NC(=O)Nc2ccon2)cc1,53*,-144,-3,-12,50,-86,43*,Full FLuc ctr=115*
C=CCN(C(=O)CC(NC(C)=O)c1ccccc1)c1nc(-c2ccc(S(C)(=O)=O)cc2)cs1 (stereo not drawn),-43,-117,-1,0,-5,-124,.,
CCCCN(Cc1ccc(C(=O)N[C@H](C(=O)O)C(C)C)cc1)C(=O)C(c1ccccc1)c1ccccc1,13,-2,-7,2,10,9,.,
CCC(=O)N1CCC(C)(C(=O)NCc2cccc(OC)c2)C1 (stereo not drawn),.,-3,-2,-6,0,2,.,
Cn1c(-c2cccc(OCc3ccccc3)c2)nc2c1c(=O)[nH]c(=O)n2Cc1ccccc1,85*,46,-3,7,12,10,38,
CCN1CCN(c2cc(C)c3cc(NC(=S)N4CCN(c5ccc(F)cc5)CC4)ccc3n2)CC1,96*,88*,6,-9,20,16,45*,Full FLuc ctr=52*
Cc1ccccc1NC(=O)c1ccc(N/N=C/c2ccccc2O)c([N+](=O)[O-])c1,74*,21,0,-10,3,8,22,Full FLuc ctr=62*
COc1ccc(NC(=O)CSc2nc3c(sc4ccccc43)c(=O)n2CCCN2CCCC2)cc1,98*,69*,2,-6,-3,-18,70*,Full FLuc ctr=23
